Rows were chosen to be rich in hits. Some 2.4% of all compounds tested hit in one or more screens of this group.
Pol iota inh: DNA polymerase iota (human) inhibition; Q9UNA4; Pol iota fluorescent replication assay, 10 min; Potency, µM (highest dose often 115 µM), without a hit: at the highest dose activity, negative = inhibition, usual class: inhibitors; actives 1% (n = 390,000)
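Fluorescent replication assay read twice, at 0 min and 10 min after adding 50 nM (final) substrate. Enzyme (10 nM) and compounds were first incubated 15 min at room temperature; enzyme-free buffer wells were negative controls.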
Pol eta inh: DNA polymerase eta (human) inhibition; recombinant Pol eta, fluorescent DNA replication assay; Q9Y253; actives 1.2% (n = 390,000); Potency, µM (doses to about 114 µM), for inactives: at the top dose activity change, negative = inhibition, actives largely listed as inhibitors; also: % is scaled to controls: 0 for no effect and ±100 for the full control effect
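Pol eta (10 nM) was preincubated with compounds for 15 min at room temperature, after which fluorescent replication substrate (50 nM final) was added to start the reaction. Fluorescence was read kinetically at 0 and 10 min.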
POLB inh: inhibitors of human DNA polymerase beta | P06746 | Pol beta primer extension/strand displacement, fluorescence kinetic | Potency, µM (series often up to 114 µM), inactives show at the top dose activity change, negative = inhibition, usual class: inhibitors | actives 1.3% (n = 340,000); also: % is scaled to controls: 0 for no effect and ±100 for the full control effect
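10 nM enzyme + cpd, 15 min RT; start with substrate 50 nM final; read 0 min and after 10 min RT. Corrected, normalized data; 4-parameter Hill curve fit.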
WRN inhibitor: inhibitors of human WRN helicase | Potency, µM (highest dose often 114 µM), for the others: top-dose activity change, negative = inhibition, actives largely listed as inhibitors | WRN helicase unwinding, fluorescent forked duplex, kinetic | actives 0.46% (n = 360,000) | AID 651768 | Q14191; also: % is scaled to controls: 0 for no effect and ±100 for the full control effect; nearly all actives have a fitted effect of over 55% in size
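Screening of the MLSMR collection measured strand separation of a quenched forked DNA duplex (100 nM) by 20 nM WRN with 2 mM ATP, all final. Compounds were preincubated with enzyme 15 min at room temperature.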
POLK inh: DNA polymerase kappa (human) inhibition; Potency, µM (highest dose often 107 µM), without a hit: at the highest dose activity, negative = inhibition, usual class: inhibitors; Q9UBT6; purified Pol kappa, fluorescent DNA synthesis assay, 10 min; actives 0.53% (n = 400,000); also: % is scaled to controls: 0 for no effect and ±100 for the full control effect
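10 nM Pol kappa was preincubated with compounds for 15 min at room temperature. Reaction started with 50 nM (final) substrate. Fluorescence read kinetically at 0 and 10 min.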
FEN1 inh: inhibitors of human flap endonuclease 1; Potency, µM (titrated, usually from 114 µM), inactives show at the top dose activity change, negative = inhibition, hits mostly inhibitors; AID 588795; Recombinant FEN1 flap cleavage, fluorescence, 15 min; actives 0.35% (n = 390,000); P39748; also: % is scaled to controls: 0 for no effect and ±100 for the full control effect; nearly all actives have a fitted effect of over 65% in size
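Read-out was taken twice, immediately and after 15 min, following addition of 50 nM substrate to 10 nM FEN1 that had sat with test compound for 15 min at room temperature. Curves came from a four-parameter Hill model.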
An asterisk follows results filed as active; [ ] = remark or other dose. Calls follow the shape of the dose curve; as a rule, active = well fitted curve in the direction sought with a large enough effect; inconclusive = small, poorly fitted or top-dose-only effect, or another doubt; inactive = no such curve, though single readings can be large; an effect the other way counts as inactive or inconclusive. Potency is read from the fitted curve at half-maximal effect.

For Cc1ccc2[nH]c(-c3ccccc3)cc(=O)c2c1 the results were Pol iota inh 18%, Pol eta inh -13%, POLB inh 25%, WRN inhibitor 10%, POLK inh 0% and FEN1 inh -12%.
Screening C=CCNC(=O)c1cnn2c1NC(=C)C=C2C returned Pol iota inh 25%, POLK inh -9% and FEN1 inh 5%.
Screening C/C=C/C=C\C(=O)Nc1cccc(C2=NOC3(C2)C[C@H](C(N)=O)N(C(=O)CC#N)C3)c1 (some centres not stated) returned Pol iota inh 14µM*, Pol eta inh 45µM*, POLB inh 50µM*, WRN inhibitor 45µM*, POLK inh 79µM* and FEN1 inh inconclusive.
Screening CCCCCC(=O)Cc1cc(O)cc(O)c1C(=O)Oc1cc(CC(=O)CCCCC)c(C(=O)O)c(OC)c1 returned POLK inh -11%[60.1 µM].
Screening CCSc1nnc(NC(=O)CSc2nnc(Cc3cccn3C)n2-c2ccc(C)cc2)s1 returned Pol iota inh 50µM*, Pol eta inh -18%, POLB inh inconclusive, WRN inhibitor -14%, POLK inh -16% and FEN1 inh -2%.
C/C(=N\NC(=O)c1ccc(CSc2nc(C)cc(C)n2)cc1)c1ccco1 was read as Pol iota inh 103%, Pol eta inh -8%, POLB inh 56µM*, WRN inhibitor 9%, POLK inh -24% and FEN1 inh 3%.
`Cc1cccc(CCNC(=O)c2cccc3c2C(=O)N(C2CCCCC2)C3)c1` gave Pol iota inh -18%, Pol eta inh inconclusive, POLB inh 11µM*, WRN inhibitor -15%, POLK inh -20% and FEN1 inh -16%.
O=C(NNC(=O)c1ccc(NC(=O)c2ccccc2)cc1)c1ccccc1 was read as Pol iota inh inconclusive, Pol eta inh -9%, POLB inh 79µM*, WRN inhibitor -15%, POLK inh -9% and FEN1 inh 0%.
COc1ccccc1C1(O)CC2CCC(C1)N2S(=O)(=O)c1ccc(C(C)=O)cc1 (configuration not stated) was read as Pol iota inh 100µM*, Pol eta inh -15%, POLB inh 1%, WRN inhibitor -4%[57.1 µM], POLK inh -12%[60.1 µM] and FEN1 inh -2%.
For FC(F)(F)c1ccccc1-c1nccc(-n2ccnc2)n1 the results were POLK inh 2%[60.1 µM].
For CCCCc1nn2c(=O)cc(COC(=O)c3cccs3)nc2s1 the results were Pol iota inh 0%, Pol eta inh 2%, POLB inh inconclusive, POLK inh -6% and FEN1 inh -1%.
`O=C(NC1CCCCC1)c1c2c(nc3ccccc13)CCC2` gave Pol iota inh 79µM*, Pol eta inh inconclusive, POLB inh 20µM*, WRN inhibitor 0%[11.6 µM], POLK inh -19% and FEN1 inh -9%.
Screening O=c1c(C(c2ccccc2)c2c(O)sc3ccccc3c2=O)c(O)sc2ccccc12 returned Pol iota inh 21%, Pol eta inh -13%, POLB inh 32µM*, WRN inhibitor -1%[57.1 µM], POLK inh -2% and FEN1 inh 5%.
`O=C(CCCc1c[nH]c2ccccc12)NCCc1c[nH]c2ccccc12` gave Pol iota inh 29%, Pol eta inh 89µM*, POLB inh -2%, WRN inhibitor -2%, POLK inh -6% and FEN1 inh -14%.
Screening O=C(/C=C/c1ccco1)OCn1nnc2ccccc2c1=O returned Pol iota inh 29%, Pol eta inh -5%, POLB inh 20µM*, WRN inhibitor -3%, POLK inh -4% and FEN1 inh -2%.
Screening COc1cccc(/C=C2/SC(=S)N(CC(=O)Nc3nccs3)C2=O)c1 returned Pol iota inh -1%, POLK inh -9% and FEN1 inh -18%.
`CCOC(=O)c1ccccc1NC(=O)CSc1ncc2c(n1)-c1ccccc1N(CC)S2(=O)=O` gave Pol iota inh 24%, Pol eta inh -29%, POLB inh -15%, POLK inh -1% and FEN1 inh 17%.
Screening Cc1ccc(-c2cc(C(=O)Oc3ccccc3)c3cccc(C)c3n2)cc1 returned Pol iota inh inconclusive, Pol eta inh 50µM*, POLB inh inconclusive, POLK inh -30% and FEN1 inh 0%.
Screening O=C1C=CC(=O)N1c1ccc(Nc2ccccc2)cc1 returned Pol iota inh -16%, Pol eta inh 1%, WRN inhibitor inconclusive, POLK inh -20% and FEN1 inh 2%.
For Cc1ccccc1-c1cc(Nc2ccc(F)cc2)ncn1 the results were POLK inh -16%[60.1 µM].
For CCCCCn1c(C)c2c(OCC)cccc(=O)c2c1C the results were Pol iota inh inconclusive, Pol eta inh -26%, POLB inh 1%, WRN inhibitor -3%, POLK inh -18% and FEN1 inh -3%.
Screening CCn1cc2nc(SCc3ccc(F)cc3)n(CCc3ccccc3)c(=O)c2n1 returned Pol iota inh -6%, Pol eta inh -6%, POLB inh -8%, POLK inh -10% and FEN1 inh 2%.
Screening Nc1ccc(-c2nc3ccc(-c4nc5ccc(N)cc5[nH]4)cc3[nH]2)cc1 returned Pol iota inh 4µM*, Pol eta inh 6.3µM*, POLB inh 1.4µM*, POLK inh 2.7µM* and FEN1 inh 35µM*.
Screening C=CCn1c(SCC(=O)NC(=O)NCc2ccco2)nc2sc(CC)cc2c1=O returned Pol iota inh 45µM*, Pol eta inh 11µM*, POLB inh 14µM*, WRN inhibitor -20%[11.6 µM], POLK inh inconclusive and FEN1 inh -10%.
COc1ccccc1C(=O)Nc1ccccc1OCc1cc(=O)n2cc(C)sc2n1 was read as Pol iota inh 25%, Pol eta inh 0%, POLB inh 49%, POLK inh 3% and FEN1 inh 2%.
`CC(/C=N/NC(=O)Cc1cccs1)=C\c1ccco1` gave Pol iota inh -7%, Pol eta inh inconclusive, POLB inh 26%, WRN inhibitor -13%, POLK inh -13% and FEN1 inh 9%.
